# Several values for one entry are separate records, joined by “and”; a condition that tells them apart may be missing. Equal values may be shown once. Values without a mark were called inactive. Inconclusive results are not listed. Activity calls are given as the source filed them. Unless noted, calls come from the whole dose curve; as a rule, active = well fitted curve in either direction with a large enough effect (not every such curve was filed as active); inconclusive = small, poorly fitted or top-dose-only effect, or another doubt; inactive = flat fitted curve, though single readings scatter.
# Key:
# [1] = biological target: Lysosomal acid glucosylceramidase (Homo sapiens) (UniProt P04062); assay: Glucocerebrosidase-p2 (AID 348; in the data active = potency below about 10 µM; note: potency is the fitted concentration of half-maximal effect); conditions: purified GBA, blue fluorogenic substrate, 40 min
# Summary of the method: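 Normal human glucocerebrosidase (0.2 nM) with blue fluorogenic substrate (80 uM final) in citrate/phosphate pH 5.9 with 10mM sodium taurocholate, 0.01% tween-20; 40 min RT, NaOH/glycine stop; fluorescence Ex 365/Em 440; AC50 from a titration from 0.6 nM upwards.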
# [2] = AP1 Signaling Pathway (AID 357); conditions: ME-180 (cervical carcinoma) AP-1-bla reporter, EGF-induced, beta-lactamase ratio, 5 h;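 note: ME-180 reporter cells stimulated with EGF at its EC50 level; % is set by controls: 0 for no effect and ±100 for the full control effect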
# Summary of the method: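 Cells are seeded overnight, exposed to compound titrations and an EC50 level of EGF for 5 hours at 37 °C, then loaded with CCF4 dye for 2.5 hours. Beta-lactamase activity under the AP-1 element is read as a blue/green ratio.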
# [3] = Cell Viability - BJ (AID 421; calls by dose curve;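 note: potency is the fitted concentration of half-maximal effect; cells exposed to compound for 40 hours at 37 °C before readout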); conditions: BJ fibroblast viability, qHTS
# Summary of the method: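 Quantitative HTS: ATP depletion in BJ cells after 40 hr compound exposure in complete culture medium, detected with CellTiter-Glo; AC50 from standard Hill fits.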
# [4] = Cell Viability - Jurkat (AID 426;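 active = dose-dependent loss of cell ATP signal giving a full or clear fitted curve, ranked by lower potency value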;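 note: potency is the fitted concentration of half-maximal effect; cells exposed to compound for 40 hours at 37 °C before ATP read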); conditions: qHTS
# Summary of the method: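 Cytotoxicity taken as drop in cellular ATP (CellTiter-Glo luminescence, 20 min room temperature) after 40 hr, 37C treatment of 5000 Jurkat Clone E6-1 cells per well; concentration-response fitted with Hill equation for AC50.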
# [5] = Cell Viability - Hek293 (AID 427;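 active = compounds whose dose-response curve shows a full or clear partial loss of cell viability, called from curve shape rather than a numeric limit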;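 note: potency is the fitted concentration of half-maximal effect; cells exposed to compound for 40 hours at 37 °C before reading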); conditions: qHTS
# Summary of the method: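 AC50 values derive from Hill-modelled concentration-response of ATP-based luminescence, normalized between DMSO-only and 100 uM tamoxifen controls. Cells were exposed in complete culture medium for 40 hr at 37 °C before detection.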
# [6] = Cell Viability - HepG2 (AID 433; calls by dose curve;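 note: potency is the fitted concentration of half-maximal effect; cells exposed to compound for 40 hours; potency for ATP loss meaning cytotoxicity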); conditions: qHTS
# Summary of the method: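 HepG2 cells, 1500 per well, treated 40 hr at 37 °C in complete medium; viability from intracellular ATP by CellTiter-Glo luminescence. Normalized to DMSO and 100 uM tamoxifen; AC50 from Hill fit of qHTS concentration-response.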
# [7] = Cell Viability - MRC5 (AID 434; calls by dose curve;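 note: potency is the fitted concentration of half-maximal effect; cells exposed to compound for 40 hours at 37 °C; potency reflects cytotoxicity seen as loss of intracellular ATP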); conditions: MRC5 lung fibroblast viability, qHTS
# Summary of the method: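 AC50 values come from Hill-equation fits of intracellular ATP loss, measured by CellTiter-Glo luminescence. Normal lung fibroblasts (MRC5) had 40 hr compound treatment at 37 C, normalized between DMSO and 100 uM tamoxifen.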
# [8] = Cell Viability - SK-N-SH (AID 435; calls by dose curve;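 note: potency is the fitted concentration of half-maximal effect; compound exposure lasted 40 h at 37 °C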); conditions: SK-N-SH neuroblastoma cell viability qHTS
# Summary of the method: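 SK-N-SH neuroblastoma cells (1500/well) treated 40 h at 37 °C in complete medium; viability read as cellular ATP by CellTiter-Glo luminescence. Normalized to DMSO and 100 uM tamoxifen; AC50 from Hill fits of qHTS concentration-response.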
# [9] = biological target: Cytochrome P450 1A2 (Homo sapiens) (UniProt P05177); assay: p450-cyp1a2 (AID 410; calls by dose curve; note: potency is the fitted concentration of half-maximal effect;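 for activity change, negative = inhibition: -100% = full effect of reference inhibitor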); conditions: recombinant CYP1A2, luciferin-ME demethylation, luminescence; series mostly up to 57 µM
# Summary of the method: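 Luminescent demethylation readout: Luciferin-ME (100uM, equal to Km) turned over by 20nM CYP1A2 for 60 min at room temperature after NADPH regeneration addition, following 10 min compound preincubation. Normalization used 57 uM furafylline as full inhibition.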
# [10] = NFAT Signaling Pathway (AID 444); conditions: Jurkat NFAT-bla M1, carbachol, beta-lactamase ratio, 5 h; at 38 µM (top of the series) unless noted;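 note: carbachol stimulus at about its EC50 of 1 µM final; % is set by controls: 0 for no effect and ±100 for the full control effect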
# Summary of the method: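 Read-out: CCF4 FRET ratio (460 nm/530 nm) after 1 h RT dye loading, used for %activity and AC50 from titration series. Cells: Jurkat NFAT-β-lactamase/M1 line, treated with compound plus 1 uM carbachol for 5 h, 37 °C.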
# Cytochrome P450 1A2 (Homo sapiens), sequence (P05177 whole entry, looked up): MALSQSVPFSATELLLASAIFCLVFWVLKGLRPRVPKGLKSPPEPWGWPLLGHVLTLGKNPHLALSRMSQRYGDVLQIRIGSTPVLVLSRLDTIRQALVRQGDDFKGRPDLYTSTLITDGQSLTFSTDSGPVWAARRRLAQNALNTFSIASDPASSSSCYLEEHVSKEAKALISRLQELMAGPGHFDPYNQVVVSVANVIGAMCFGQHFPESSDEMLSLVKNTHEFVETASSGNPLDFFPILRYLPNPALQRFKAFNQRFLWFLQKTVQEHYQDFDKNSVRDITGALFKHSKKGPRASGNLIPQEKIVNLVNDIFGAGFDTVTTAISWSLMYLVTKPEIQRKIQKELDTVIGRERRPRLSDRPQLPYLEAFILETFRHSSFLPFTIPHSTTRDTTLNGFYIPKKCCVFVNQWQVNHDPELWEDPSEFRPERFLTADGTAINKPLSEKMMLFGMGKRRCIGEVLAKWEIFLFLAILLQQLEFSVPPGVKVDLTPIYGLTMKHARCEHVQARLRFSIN
# Lysosomal acid glucosylceramidase (Homo sapiens), sequence (P04062 whole entry, looked up): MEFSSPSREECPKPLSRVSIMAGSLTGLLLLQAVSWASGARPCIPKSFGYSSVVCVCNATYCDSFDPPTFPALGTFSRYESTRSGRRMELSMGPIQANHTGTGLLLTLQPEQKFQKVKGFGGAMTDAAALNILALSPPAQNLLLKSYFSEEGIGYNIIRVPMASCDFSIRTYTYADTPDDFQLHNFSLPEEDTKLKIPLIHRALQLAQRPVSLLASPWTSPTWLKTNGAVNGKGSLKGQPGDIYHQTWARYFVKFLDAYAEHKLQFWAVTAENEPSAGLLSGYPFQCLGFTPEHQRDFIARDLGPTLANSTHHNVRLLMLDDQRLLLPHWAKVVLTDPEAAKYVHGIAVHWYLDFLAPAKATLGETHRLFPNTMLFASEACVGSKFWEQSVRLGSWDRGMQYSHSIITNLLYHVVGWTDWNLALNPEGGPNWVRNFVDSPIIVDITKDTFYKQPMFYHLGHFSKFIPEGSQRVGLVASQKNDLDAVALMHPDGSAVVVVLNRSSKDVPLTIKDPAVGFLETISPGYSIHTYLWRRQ
compound,measurement,setting,value
c1cnc2c(c1)ccc1cccnc12,Potency,[1],> 11.4 µM
same,"activity change, negative = inhibition",[2]; at 7.69 µM (top of the series),-13.2%
same,"activity change, negative = inhibition",[2]; at 38 µM (top of the series),0.206%
same,Potency,[3],> 92 µM
same,Potency,[4],8.24 µM (active)
same,Potency,[5],2.4 µM (active)
same,Potency,[6],4.55 µM (active)
same,Potency,[7],> 92 µM
same,Potency,[8],3.86 µM (active)
CCOc1ccc2nc(S(N)(=O)=O)sc2c1,"activity change, negative = inhibition",[2]; at 17.2 µM (top of the series),7.72%
COc1cc(OC)c(/C=C2/C(=O)Nc3ccccc32)c(OC)c1,"activity change, negative = inhibition",[2]; at 38 µM (top of the series),-28.2%
same,Potency,[9],0.501 µM (active)
same,"activity change, negative = inhibition",[10],-8.19%
N=C(N)SCCc1ccc(CCSC(=N)N)cc1,"activity change, negative = inhibition",[2]; at 38 µM (top of the series),14.8%
CN(C)C(N)=NCCC[C@H](N)C(=O)O,"activity change, negative = inhibition",[2]; at 38 µM (top of the series),3.1%
same,Potency,[9],inactive
same,"activity change, negative = inhibition",[10],-0.969%
NCCCCCCCCCCN,"activity change, negative = inhibition",[2]; at 38 µM (top of the series),4.16%
same,"activity change, negative = inhibition",[10],0.00398%
Cn1c(=O)c2[nH]c(-c3ccccc3)nc2n(C)c1=O,"activity change, negative = inhibition",[2]; at 38 µM (top of the series),14.7%
same,"activity change, negative = inhibition",[10],3.48%
CN1CCc2ccccc2Cc2[nH]c3ccccc3c2CC1,"activity change, negative = inhibition",[2]; at 38 µM (top of the series),8.89%
same,"activity change, negative = inhibition",[10],-7.31%
Nc1ccc(O)c(C(=O)O)c1,"activity change, negative = inhibition",[2]; at 17.2 µM (top of the series),12.5%
same,Potency,[3],> 92 µM
same,Potency,[4],> 92 µM
same,Potency,[5],> 92 µM
same,Potency,[6],> 92 µM
same,Potency,[7],> 92 µM
same,Potency,[8],> 92 µM
same,"activity change, negative = inhibition",[10],-25.5% [at 17.2 µM]
N#C/C(=C\c1ccc(O)c(O)c1)C(=O)c1ccc(O)c(O)c1,"activity change, negative = inhibition",[2]; at 38 µM (top of the series),-8.79%
same,"activity change, negative = inhibition",[10],-9.14%
CC1(C)S[C@@H]2[C@H](NC(=O)[C@H](N)c3ccccc3)C(=O)N2[C@H]1C(=O)O,"activity change, negative = inhibition",[2]; at 17.2 µM (top of the series),6.1%
same,Potency,[3],> 92 µM
same,Potency,[4],> 92 µM
same,Potency,[5],> 92 µM
same,Potency,[6],> 92 µM
same,Potency,[7],> 92 µM
same,Potency,[8],> 92 µM
same,"activity change, negative = inhibition",[10],3.92% [at 17.2 µM]
COc1cc(/C=C/C(=O)CC(=O)/C=C/c2ccc(O)c(OC)c2)ccc1O,"activity change, negative = inhibition",[2]; at 17.2 µM (top of the series),22.5%
same,Potency,[4],28.2 µM (active)
same,Potency,[5],42.7 µM (active)
same,Potency,[6],> 92 µM
same,Potency,[7],45.2 µM (active)
same,Potency,[8],22.9 µM (active)
NCCCS(=O)(=O)O,"activity change, negative = inhibition",[2]; at 38 µM (top of the series),-1.95%
same,"activity change, negative = inhibition",[10],29%
OC[C@H]1O[C@@H](n2cnc3c(Nc4ccccc4)ncnc32)[C@H](O)[C@@H]1O,"activity change, negative = inhibition",[2]; at 17.2 µM (top of the series),0.891%
same,"activity change, negative = inhibition",[10],4.47% [at 17.2 µM]
Cc1c(Nc2ncccc2C(=O)O)cccc1C(F)(F)F,"activity change, negative = inhibition",[2]; at 17.2 µM (top of the series),-17.9%
same,"activity change, negative = inhibition",[10],-13.1% [at 17.2 µM]
C=C[C@H]1CN2CC[C@@H]1C[C@@H]2[C@@H](O)c1ccnc2ccc(OC)cc12,"activity change, negative = inhibition",[2]; at 38 µM (top of the series),0.0731% and 9.28%
same,"activity change, negative = inhibition",[10],-6.92% and -0.71%
Cc1c(N)c(=O)n(-c2ccccc2)n1C,"activity change, negative = inhibition",[2]; at 17.2 µM (top of the series),7.65%
same,"activity change, negative = inhibition",[10],-9.93% [at 17.2 µM]
CCCn1c(=O)c2[nH]c(-c3ccc(OCC(=O)NCCN)cc3)nc2n(CCC)c1=O,"activity change, negative = inhibition",[2]; at 38 µM (top of the series),6.39%
same,"activity change, negative = inhibition",[10],-8.17%
NCCCCC(=O)O,"activity change, negative = inhibition",[2]; at 38 µM (top of the series),-6.31%
same,Potency,[9],inactive
same,"activity change, negative = inhibition",[10],-1.14%
CN(C)c1nc(N)c(C(=O)N=C(N)N)nc1Cl,"activity change, negative = inhibition",[2]; at 38 µM (top of the series),10.7%
same,"activity change, negative = inhibition",[10],-15.7%
O=C(Nc1cccc(C(=O)Nc2ccc(S(=O)(=O)O)c3cc(S(=O)(=O)O)cc(S(=O)(=O)O)c23)c1)Nc1cccc(C(=O)Nc2ccc(S(=O)(=O)O)c3cc(S(=O)(=O)O)cc(S(=O)(=O)O)c23)c1,"activity change, negative = inhibition",[2]; at 38 µM (top of the series),-2.72%
same,Potency,[9],inactive
same,"activity change, negative = inhibition",[10],4.75%
Clc1ccc(N2CCN(Cc3c[nH]c4ncccc34)CC2)cc1,"activity change, negative = inhibition",[2]; at 38 µM (top of the series),-4.78%
same,"activity change, negative = inhibition",[10],-18.8%
CCCCN1CCC(n2c(=O)[nH]c3ccccc32)CC1,"activity change, negative = inhibition",[2]; at 38 µM (top of the series),-4.94%
same,"activity change, negative = inhibition",[10],4.7%
CC1(C)CCC=[N+]1[O-],"activity change, negative = inhibition",[2]; at 38 µM (top of the series),-4.03%
same,Potency,[9],inactive
same,"activity change, negative = inhibition",[10],-6.56%
O=C1C(SCCO)=C(SCCO)C(=O)c2ccccc21,"activity change, negative = inhibition",[2]; at 38 µM (top of the series),-104% (active)
same,"activity change, negative = inhibition",[10],-94.5% (active)
O=c1[nH]c2cc(Cl)c(Cl)cc2[nH]c1=O,"activity change, negative = inhibition",[2]; at 38 µM (top of the series),-8.09%
same,"activity change, negative = inhibition",[10],4.68%
CC(C)(C=O)Cc1cc(C(C)(C)C)c(O)c(C(C)(C)C)c1,"activity change, negative = inhibition",[2]; at 38 µM (top of the series),5.89%
same,"activity change, negative = inhibition",[10],-17.5%
Nc1ccc(C(=O)O)c(O)c1,"activity change, negative = inhibition",[2]; at 17.2 µM (top of the series),2.89% and -3.6%
same,"activity change, negative = inhibition",[10],10.1% [at 17.2 µM] and -5.83% [at 17.2 µM]
N.N.O=C(O)C1(C(=O)O)CCC1.[Pt],"activity change, negative = inhibition",[2]; at 38 µM (top of the series),-8.77%
same,"activity change, negative = inhibition",[10],13.9%
N[C@H](CCCP(=O)(O)O)C(=O)O,"activity change, negative = inhibition",[2]; at 38 µM (top of the series),-8.4%
same,"activity change, negative = inhibition",[10],-6.29%

# From PubChem BioAssay (NCATS)
